Source: PubChem (several laboratories)
This is a sample that favours compounds with a hit; in the whole collection about 5.9% have one here.
LANA-H2B inh: blocks KSHV LANA binding to histone H2A/H2B | Q9QR71 | cell-free LANA-H2A/H2B peptide, fluorescence polarization | inhibition, % (test concentration not listed) | 320,000 compounds, 0.6% hits; in the data active means inhibition mostly above about 10%, no sharp cut-off; inactive means mostly below about 6.7%
rCAG binder: binds r(CAG) RNA repeats; inhibition, % at 3 µM; r(CAG) RNA repeat, TO-PRO-1 dye displacement fluorescence; AID 651821; 370,000 compounds, 1.3% hits;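 active means inhibition above the plate cutoff, the mean of all test compounds on that plate plus 3 SD, cut at about 35% in these data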;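 further: 0% = DMSO alone and 100% = 100 µM mitoxantrone as full dye displacement; higher means more dye released from RNA so lower well fluorescence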
ALR inh: inhibitors of human sulfhydryl oxidase ALR | purified ALR, DTT oxidation, H2O2 HRP-luminol luminescence | inhibition, % (concentration not given with the values) | P55789 | 290,000 compounds, 3.8% hits;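 active means mean replicate inhibition above about 79%, with every replicate also reaching it, limit read from the data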
Target sequence (P55789 whole entry, looked up): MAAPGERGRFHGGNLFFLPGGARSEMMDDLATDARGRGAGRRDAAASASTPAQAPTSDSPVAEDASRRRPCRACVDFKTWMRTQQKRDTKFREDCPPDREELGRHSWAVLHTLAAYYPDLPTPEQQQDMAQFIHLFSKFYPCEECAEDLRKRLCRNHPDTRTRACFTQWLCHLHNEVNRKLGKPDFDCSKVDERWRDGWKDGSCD
ABHD5-PLIN5 inh: blocks binding of human ABHD5 to perilipin-5. Split G. princeps luciferase complementation, luminescence, 4 h. 360,000 compounds, 0.78% hits. Q00G26+Q8WTS1. inhibition, % at 4 µM;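 active means inhibition above the mean inhibition across every tested compound plus 3 SD, cut at about 22% in these data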;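 further: 0% = DMSO only wells and the 100% control is not disclosed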
Rtt109 HAT inh: C. albicans Rtt109 histone acetyltransferase inhibition. AID 540336. purified Rtt109/Vps75, ThioGlo CoA-SH fluorescence, 4 h. inhibition, % at 34.9 µM. 330,000 compounds, 0.16% hits. Q5AAJ8;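 active means inhibition of at least 50% in every replicate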
PRMT1 FP inh: inhibitors of human PRMT1; recombinant PRMT1, activity-based probe fluorescence polarization; inhibition, % at 2.79 µM; 370,000 compounds, 1.3% hits;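 active means inhibition above about 21% made by adding two undisclosed values, limit read from the data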
rCAG bind conf: r(CAG) RNA repeat binding, confirmation; inhibition, % at 3 µM; shares compounds with rCAG binder; TO-PRO-1 dye displacement fluorescence; AID 652065; 4,300 compounds, 70% hits;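 active means inhibition above a per-plate cutoff, the mean inhibition of sample wells plus 3 SD, cut at about 35% in these data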;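 further: loss of TO-PRO-1 fluorescence as compound displaces dye from 1x1 AA loop RNA; 0% = DMSO only wells and 100% = 100 µM mitoxantrone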
dCAG dye counter: disrupts DNA CAG TO-PRO-1 complex, flagging rCAG hits; shares compounds with rCAG binder; d(CAG) DNA oligo TO-PRO-1 dye displacement, fluorescence; inhibition, % at 3 µM; 4,300 compounds, 94% hits;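 active means inhibition above its plate's cutoff, the mean test-well inhibition plus 3 SD, cut at about 4.8% in these data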;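 further: 0% = DNA dye mix with DMSO and 100% = 100 µM mitoxantrone; hits displace the dye from DNA and so lower well fluorescence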
An asterisk follows results filed as active; . = no result shown.

SMILES | LANA-H2B inh | rCAG binder | ALR inh | ABHD5-PLIN5 inh | Rtt109 HAT inh | PRMT1 FP inh | rCAG bind conf | dCAG dye counter
CCOC(=O)C1=C(O)/C(=C/c2ccc(-c3ccccc3C(=O)O)o2)SC1=Nc1ccc(OC)cc1 | . | 38.1* | . | 3.5 | 0.9 | 19.3 | 80.0* | 38.4*
O=C(COc1c(Cl)cc(Cl)cc1Cl)N/N=C/c1ccc[nH]1 | . | . | . | . | . | -1.7 | . | .
CCCC1CCC2(CC1)CCC2OC(=S)Nc1ccc(Cl)cc1 (stereo not drawn) | . | . | . | . | . | -2.0 | . | .
C[C@]12CCC3c4ccc(O)cc4CCC3C1CC/C2=N\N (stereo partly drawn) | 0.7 | 1.4 | -4.1 | -4.2 | -0.5 | -0.4 | . | .
CC1(C(=O)CSc2ncn[nH]2)CCC(=O)O1 (stereo not drawn) | -4.5 | . | 10.2 | . | . | . | . | .
CC(=O)Nc1ccc(S(=O)(=O)NNC(=O)c2cc3c4ccccc4n(C)c3s2)cc1 | 0.0 | 35.5* | 98.4* | -8.2 | -12.6 | 2.1 | 31.5 | 15.9*
CC(=O)NS(=O)(=O)c1cccnc1Nc1ccc(Cl)c(Cl)c1 | -3.2 | 36.7* | 97.9* | 13.6 | 3.3 | 0.3 | 37.5* | 14.0*
CN(C)Cc1c(O)ccc2occ(C(=O)c3ccccc3)c12 | 0.2 | 2.3 | -49.9 | -1.4 | 3.9 | 4.1 | . | .
COc1ccc(NC(=O)COC(=O)CCC2CCCC2)c(OC)c1 | 1.1 | -1.7 | 3.2 | 4.7 | 0.8 | 0.8 | . | .
COC(=O)c1ccc(NC(=O)CSc2n[nH]c(-c3ccncc3)n2)cc1 | -4.4 | 2.6 | -0.1 | 1.8 | -9.4 | 1.8 | . | .
CCCCc1ccc(NC(=O)CSCc2cc(=O)[nH][nH]2)cc1 | -0.1 | 42.4* | 78.8* | 6.0 | -4.7 | 1.6 | 14.6 | 4.5*
NC(Cc1ccc(O)cc1)C(=O)NN=Cc1ccccc1O (stereo not drawn) | . | 2.0 | . | . | . | -2.0 | . | .
COc1ccc(Cc2nc3c([nH]2)c(=O)n(C)c(=O)n3C)cc1OC | . | 0.4 | . | -10.4 | -9.0 | -3.0 | . | .
Cc1cc(N/N=C/c2c[nH]c3ccccc23)c2ccccc2n1 | -1.1 | 0.2 | 49.2 | 5.5 | 6.6 | -1.4 | . | .
Cc1nn(-c2cccc(Cl)c2)c2c1C(c1ccncc1)C(C#N)=C(N)O2 (stereo not drawn) | -0.7 | 35.7* | 32.6 | -10.9 | -7.1 | 5.5 | 26.6 | 5.2*
COc1ccc(S(=O)(=O)Nc2ccccc2C(=O)Nc2nc(-c3ccc(F)cc3)cs2)cc1OC | . | 87.0* | . | 2.9 | -3.8 | 2.8 | 89.3* | 70.7*
Cc1oc(-c2ccccc2)cc1C(=O)Nc1cccc(/C=C/C(=O)O)c1 | . | 47.0* | . | 2.5 | 18.6 | 5.9 | 39.0* | 9.0*
COc1cc(C(=O)N(C)C2CCCCC2)cc(OC)c1OC | . | -2.4 | . | -4.3 | . | -4.0 | . | .
O=S(=O)(Nc1ccc(N=Nc2ccc(O)c3ccccc23)cc1)c1ccccc1 | 4.7 | 67.2* | -12.0 | 11.6 | -7.2 | 5.7 | 65.3* | 31.8*
Cc1noc(NS(=O)(=O)c2ccc(NC(=O)C34CC5CC(C3)CC(n3cnc(Br)n3)(C5)C4)cc2)c1C | -0.2 | 41.5* | . | 9.4 | 5.9 | 0.8 | 28.7 | 7.6*
Cc1ccccc1CC(=O)N1CCC(n2nnc3ncccc32)CC1 | . | 2.4 | . | . | . | 3.0 | . | .
CC(=O)Nc1ccc(Nc2cc(C)c3ccccc3n2)cc1 | -4.7 | -1.1 | . | 0.2 | -12.0 | 0.3 | . | .
Cc1[nH]nc2c1C(c1ccc(F)cc1)N(c1ccccc1)C2=O (stereo not drawn) | . | 1.5 | . | . | . | -3.4 | . | .
Cc1c(C(=O)N(C)C)sc(NC(=O)c2cc([N+](=O)[O-])cc([N+](=O)[O-])c2)c1C#N | -1.0 | 56.2* | -4.9 | -9.8 | 17.1 | -1.8 | 37.2* | 9.9*
CCSc1nnc(NC(=O)Nc2cccc(C)c2)s1 | -0.8 | 56.3* | -1.8 | -14.0 | -7.1 | -1.8 | 18.4 | 16.6*
